Test [1] is described as follows: ATG_CRE_CIS: Attagene CIS-FACTORIAL HepG2 Assay for human cAMP Responsive Element (CRE) binding protein 3 (AID 2282926). The following applies: HepG2 CRE cis-reporter, Attagene multiplexed mRNA; actives raise or lower the signal. In a few lines:
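Cells carrying cis-regulated reporter constructs respond through their own endogenous factors. After 24 h treatment, RNA is reverse-transcribed, amplified, labelled and sized by capillary electrophoresis; up- and down-regulation are both scored against vehicle.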

For test [2], the target named is CCAAT/enhancer-binding protein beta (Homo sapiens) (UniProt P17676). Kind of test: ATG_C_EBP_CIS: Attagene CIS-FACTORIAL HepG2 Assay for human CCAAT/Enhancer Binding Protein (C/EBP) beta (AID 2282927). The settings on record: HepG2 Attagene cis-factorial transcription factor reporter; actives raise or lower the signal. In short, it runs like this:
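Changes in reporter mRNA, rather than exogenous chimeric receptor activity, reflect native C/EBP signalling in transfected HepG2 cells dosed for 24 h; transcripts are detected by RT-PCR and capillary electrophoresis.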

Test [3] can be described thus: ATG_CMV_CIS: Attagene CIS-FACTORIAL HepG2 Assay for human CMV (Internal Marker) (AID 2282928).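 Also: endpoint acts as a background internal control marker rather than a target.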 The following applies: HepG2 CMV promoter reporter, transcription factor profiling; actives raise or lower the signal. In a few lines:
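Readout: fluorescent reporter cDNA fragments separated by capillary electrophoresis after RT-PCR and HpaI cut. Cells: HepG2 carrying transfected cis-promoter reporter constructs, dosed 24 h. Endpoint serves as background internal-marker control, fit bidirectionally versus DMSO.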

A short description of test [4]: ATG_DR4_LXR_CIS: Attagene CIS-FACTORIAL HepG2 Assay for human Liver X Receptor (LXR), DR4 submotif (AID 2282929). The settings on record: HepG2 Attagene DR4 cis-reporter, mRNA transcription; actives raise or lower the signal. In a few lines: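 Total RNA from 24 h-treated, MRTU-transfected HepG2 cells underwent reverse transcription, PCR, fluorescent primer extension and restriction digestion before capillary electrophoresis. Both increases and decreases in reporter signal were fitted against DMSO.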

Test [5] concerns the target Aryl hydrocarbon receptor (Homo sapiens) (UniProt P35869). Description: ATG_Ahr_CIS: Attagene CIS-FACTORIAL HepG2 Assay for human Aryl Hydrocarbon Receptor (Ahr) (AID 2282930). The following applies: HepG2 AhR cis-factorial reporter transcription; actives raise or lower the signal. In a few lines: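 HepG2, transient MRTU (cis) transfection, 24 h exposure. RNA → cDNA → PCR → 6-FAM primer extension → HpaI 2 h 37 C → CE. Fit: bidirectional, DMSO baseline.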

Test [6] can be described thus: ATG_AP_1_CIS: Attagene CIS-FACTORIAL HepG2 Assay for human Activator Protein 1 (AP-1) (AID 2282931). The following applies: HepG2 Attagene cis-factorial AP-1 reporter mRNA; actives raise or lower the signal. In short, it runs like this: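 HepG2, transient cis-reporter transfection; 24 h; readout RT-PCR/CE fluorescence; DMSO baseline, gain and loss fitted.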
A short description of test [7]: ATG_AP_2_CIS: Attagene CIS-FACTORIAL HepG2 Assay for human Activator Protein 2 (AP-2) (AID 2282932). The settings on record: HepG2 AP-2 cis-reporter, Attagene transcription factor profiling; actives raise or lower the signal. In short, it runs like this:
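Endogenous transcription factor activity is reported through transfected multiplex reporter constructs in HepG2, after 24 h of compound exposure. Transcripts were quantified by RT-PCR and capillary electrophoresis of fluorescent fragments. Bidirectional fit against DMSO.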

Test [8] concerns the target Retinoic acid receptor alpha (Homo sapiens) (UniProt P10276). Description: ATG_DR5_RAR_CIS: Attagene CIS-FACTORIAL HepG2 Assay for human Retinoic Acid Receptor Alpha (RARE), DR5 submotif (AID 2282934).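 As to AC50: reporter responds to endogenous RAR alpha beta and gamma in HepG2 not RARA alone.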 The following applies: HepG2 Attagene cis-factorial RARE DR5 reporter, mRNA; actives raise or lower the signal. In a few lines: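 HepG2, transient cis-reporter transfection, 24 h exposure. mRNA readout: RT-PCR, FAM label, HpaI cut, capillary electrophoresis. DMSO baseline, gain/loss fitting.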

For test [9], the target named is Transcription factor E2F1 (Homo sapiens) (UniProt Q01094). Kind of test: ATG_E2F_CIS: Attagene CIS-FACTORIAL HepG2 Assay for human E2F Transcription Factor 1 (AID 2282935). The settings on record: HepG2 Attagene cis-reporter, E2F reporter RNA transcripts; actives raise or lower the signal. In short, it runs like this:
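Gain or loss of reporter transcript, fitted against DMSO, reflects E2F1-driven transcription. Transiently transfected HepG2 dosed 24 h before RNA isolation. Quantified by fluorescent RT-PCR products separated by capillary electrophoresis.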

Test [10] in a line: ATG_BRE_CIS: Attagene CIS-FACTORIAL HepG2 Assay for human Bone Morphogenetic Protein (BMP) Response Element (BRE) (AID 2282933). The settings on record: HepG2 BMP response element reporter, Attagene transcription factor profiling; actives raise or lower the signal. In a few lines:
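After a 24 h chemical treatment, transiently transfected HepG2 cells were lysed for RNA; reporter transcripts were quantified by fluorescent RT-PCR and capillary electrophoresis, normalised to DMSO.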

A word on the AC50: it is the midpoint of the concentration-response curve, whichever way the signal moves.

“And” between values parts separate entries of the source, which are not always exact repeats. Identical values can stand only once. A structure can be active in one record and inactive in another. The source made the active and inactive calls. The calls were made as follows: active = hit-call score of the fitted dose curve at least 0.9, where 1 is the maximum; inactive = score below 0.9.

CCAAT/enhancer-binding protein beta (Homo sapiens), sequence (P17676 whole entry, looked up): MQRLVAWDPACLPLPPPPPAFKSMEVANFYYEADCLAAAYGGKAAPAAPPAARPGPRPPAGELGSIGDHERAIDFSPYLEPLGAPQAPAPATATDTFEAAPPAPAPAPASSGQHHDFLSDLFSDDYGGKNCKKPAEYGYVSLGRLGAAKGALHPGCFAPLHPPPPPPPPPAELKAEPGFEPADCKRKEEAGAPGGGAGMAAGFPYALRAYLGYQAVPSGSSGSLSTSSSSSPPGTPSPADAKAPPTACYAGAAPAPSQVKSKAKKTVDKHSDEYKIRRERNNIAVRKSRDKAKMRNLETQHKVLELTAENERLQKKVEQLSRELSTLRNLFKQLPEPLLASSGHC
Transcription factor E2F1 (Homo sapiens), sequence (Q01094 whole entry, looked up): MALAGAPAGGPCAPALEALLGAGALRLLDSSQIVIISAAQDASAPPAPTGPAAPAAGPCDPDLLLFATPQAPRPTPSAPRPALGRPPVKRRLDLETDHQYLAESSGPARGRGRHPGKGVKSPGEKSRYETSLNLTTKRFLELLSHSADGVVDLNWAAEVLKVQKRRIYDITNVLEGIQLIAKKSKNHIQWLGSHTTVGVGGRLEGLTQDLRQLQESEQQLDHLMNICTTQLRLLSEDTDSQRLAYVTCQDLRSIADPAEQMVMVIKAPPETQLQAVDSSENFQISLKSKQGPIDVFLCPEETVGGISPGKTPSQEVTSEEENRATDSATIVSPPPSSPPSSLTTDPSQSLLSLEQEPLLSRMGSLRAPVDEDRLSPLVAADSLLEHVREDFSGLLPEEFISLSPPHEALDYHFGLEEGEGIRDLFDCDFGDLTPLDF
Retinoic acid receptor alpha (Homo sapiens), sequence (P10276 whole entry, looked up): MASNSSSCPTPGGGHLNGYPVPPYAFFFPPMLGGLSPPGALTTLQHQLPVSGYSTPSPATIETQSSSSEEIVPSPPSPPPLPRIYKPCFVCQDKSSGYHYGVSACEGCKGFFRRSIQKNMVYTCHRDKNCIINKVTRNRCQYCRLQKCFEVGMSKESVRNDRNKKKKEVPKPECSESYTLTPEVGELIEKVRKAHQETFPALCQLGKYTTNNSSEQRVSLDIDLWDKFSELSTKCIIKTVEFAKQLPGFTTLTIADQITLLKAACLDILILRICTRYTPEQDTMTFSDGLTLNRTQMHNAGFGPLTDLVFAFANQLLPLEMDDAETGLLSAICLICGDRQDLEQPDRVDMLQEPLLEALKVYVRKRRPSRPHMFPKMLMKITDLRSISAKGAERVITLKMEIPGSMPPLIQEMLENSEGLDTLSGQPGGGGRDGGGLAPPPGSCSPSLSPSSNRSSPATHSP
Aryl hydrocarbon receptor (Homo sapiens), sequence (P35869 whole entry, looked up): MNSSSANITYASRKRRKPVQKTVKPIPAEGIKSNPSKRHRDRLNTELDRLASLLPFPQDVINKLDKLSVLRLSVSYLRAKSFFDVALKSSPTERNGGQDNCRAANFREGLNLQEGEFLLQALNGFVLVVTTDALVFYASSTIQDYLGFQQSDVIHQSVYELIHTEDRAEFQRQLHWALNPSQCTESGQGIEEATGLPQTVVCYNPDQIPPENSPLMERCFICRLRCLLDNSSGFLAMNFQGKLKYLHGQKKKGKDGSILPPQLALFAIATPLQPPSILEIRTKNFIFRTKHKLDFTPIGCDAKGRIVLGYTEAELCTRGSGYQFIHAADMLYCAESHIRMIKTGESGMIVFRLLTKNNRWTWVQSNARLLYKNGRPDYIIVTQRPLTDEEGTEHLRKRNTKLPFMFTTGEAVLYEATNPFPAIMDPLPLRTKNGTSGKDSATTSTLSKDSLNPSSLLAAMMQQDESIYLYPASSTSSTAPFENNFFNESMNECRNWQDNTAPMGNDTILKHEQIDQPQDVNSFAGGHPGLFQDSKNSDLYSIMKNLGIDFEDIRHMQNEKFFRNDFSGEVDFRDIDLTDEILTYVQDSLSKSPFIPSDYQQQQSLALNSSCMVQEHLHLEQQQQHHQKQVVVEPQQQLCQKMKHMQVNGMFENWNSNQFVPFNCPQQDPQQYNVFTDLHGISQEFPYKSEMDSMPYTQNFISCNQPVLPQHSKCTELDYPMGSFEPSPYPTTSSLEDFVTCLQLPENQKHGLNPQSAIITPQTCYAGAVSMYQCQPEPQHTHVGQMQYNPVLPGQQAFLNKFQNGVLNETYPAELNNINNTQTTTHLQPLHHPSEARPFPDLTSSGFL

`CCC(=O)O[C@H]1CC[C@H]2[C@@H]3CCC4=CC(=O)CC[C@]4(C)[C@H]3CC[C@]12C`: the half-maximal activity concentration (AC50) in [1] was 144 µM (active) [middle of 4 runs]; in test [3], 72.9 µM (active) and 100 µM (active); in [4] it was 170 µM (active) and 169 µM (active) and 162 µM (active); in test [5], 38.6 µM (active). Further, the result in test [2], in test [3], in [4], in [5], in test [6] and in test [7] was inactive. In addition, the compound was called inactive in test [8] and in test [9].

With `C[C@]12CCC(=O)C=C1CC[C@@H]1[C@@H]2CC[C@@]2(C)[C@H]1CC[C@]2(C)O`, the call in test [1], in test [2], in [3], in test [4], in test [5] and in [6] was inactive. For the same compound, the call in test [7], in test [8] and in test [9] was inactive. Besides, the AC50 in test [4] was 163 µM (active); in test [6], 114 µM (active); in [7] it was 33.9 µM (active).

Regarding `CCOCCOC(C)=O`, the call in [1], in [2], in [3], in test [4], in test [5] and in test [6] was inactive. Also, the result in test [7], in test [10], in [8] and in test [9] was inactive.

For `CCC(C)(CC)c1cc(NC(=O)c2c(OC)cccc2OC)on1`, the AC50 was 1.16 µM (active) in test [1]; 32 µM (active) in test [4]; 20.5 µM (active) in test [5]; 9.92 µM (active) in [10]; 12.7 µM (active) in test [8]. Further, the outcome in test [3], in [6], in [7] and in test [9] was inactive.

With `N#Cc1ccc(N(CC(N)=O)CC(F)(F)F)cc1C(F)(F)F`, the compound was called inactive in test [1], in [3], in [4], in test [5], in test [6] and in [7]. The result in test [10] and in test [9] was inactive. Also, in test [8], the concentration at half-maximal activity (AC50) was 1.56 µM (active).

`Cc1cc(-c2ccc(N)c(C)c2)ccc1N`: the call in [1], in test [3], in [4], in test [6], in test [7] and in [8] was inactive. In addition, the call in test [9] was inactive. Also, the AC50 in [3] was 60.2 µM (active).

In the case of `CCOP(=S)(OCC)SCSC(C)(C)C`, the result in [1], in test [3], in test [4], in [5], in test [6] and in test [7] was inactive. Besides, the result in test [9] was inactive. Also, the figures for the AC50 in test [4] and in test [5] were 10.6 µM (active) and 78.2 µM (active), respectively.

As to `Cc1cc(O)ccc1Cl`, the call in [1], in test [3], in test [4], in [5], in [6] and in test [7] was inactive. In addition, the compound was called inactive in test [10], in test [8] and in [9].

With `Nn1cnnc1`, the outcome in test [1], in test [3], in [4], in test [5], in [6] and in test [7] was inactive. In addition, the compound was called inactive in test [8] and in [9].

As for `CC(C)C(=O)OCC(C)(C)C(OC(=O)C(C)C)C(C)C` (centres undefined), the outcome in test [1], in test [3], in test [4], in [6], in test [7] and in [10] was inactive. In addition, the outcome in [8] and in test [9] was inactive. Besides, in test [5], the half-maximal activity concentration (AC50) is 69 µM (active).

`COS(=O)(=O)OC`: the outcome in test [1], in test [3], in [4], in test [5], in [6] and in test [7] was inactive. Moreover, the compound was classed as inactive in test [10], in [8] and in test [9].

Turning to `O=C(N[C@H]1CN2CCC1CC2)c1cc2ccoc2cn1`, the compound was called inactive in [1], in test [3], in test [4], in test [5], in test [6] and in [7]. In addition, the result in [8] and in test [9] was inactive.

Take `O=C(NC(=O)c1c(F)cccc1F)Nc1cc(Cl)c(OC(F)(F)C(F)F)c(Cl)c1`: the call in test [1], in test [2], in test [3], in test [4], in test [5] and in test [6] was inactive. Besides, the outcome in [7], in [8] and in test [9] was inactive.

Regarding `O=C(NC(=O)c1cc(F)c(F)cc1Cl)Nc1cc(F)ccc1N1CCC(C(=O)O)CC1`, the result in test [1], in test [3], in test [4], in test [5], in test [6] and in test [7] was inactive. In addition, the outcome in [9] was inactive. Also, in [8], the AC50 is 4.16 µM (active).

Turning to `c1cc2ccc3cccc4ccc(c1)c2c34`, the outcome in test [1], in [3], in test [4], in [6], in test [7] and in test [9] was inactive. Also, the results for the AC50 in test [5] and in test [8] were 68.7 µM (active) and 7.9 µM (active), respectively.

As to `Cc1cccc(C)c1N`, the compound was called inactive in [1], in test [2], in test [3], in test [4], in test [5] and in test [6]. In addition, the compound was called inactive in [7], in [8] and in test [9].

As to `CCCCCCCCOC(=O)c1ccccc1C(=O)OCCCCCCCC`, the result in test [1], in test [3], in [4], in [5], in [6] and in test [7] was inactive. For the same compound, the compound was called inactive in test [8] and in [9].

The record behind these values is PubChem BioAssay (EPA / NIEHS).
